The values that follow come from PubChem BioAssay (NCI).

Among the test systems are NCI-H23 lung; NCI-H226 lung; NCI-H322M lung; HOP-62 NSCLC; NCI-H460 lung; HOP-92 NSCLC; NCI-H522 lung; A549/ATCC NSCLC; 786-0 renal; COLO 205 colon; DU-145 prostate; K-562 leukemia; MALME-3M melanoma; MDA-MB-231 breast; RXF 393 renal; SF-268 CNS; SF-295 CNS; SF-539 CNS; UACC-257 melanoma; M14 melanoma.
Experiment in all cases: NCI-60 one-dose screen, 48 h (100 = growth as untreated, 0 = no growth, -100 = all killed)
Holding throughout (conditions): 10 µM

SMILES strings stand for the structures. The panel holds about 83,000 compounds, 20% with a hit somewhere; the sample as a whole holds those more often.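 In brief: 96-well plates, 48 h treatment, single concentration, percent growth endpoint.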 Values without a mark were called inactive. Activity calls are given as the source filed them. Rule for the calls: active = growth percent below 10; inactive = the rest.

On to `O=C(Nc1ccc(OCc2nnc(-c3ccccc3)o2)c(F)c1)Nc1ccc(Cl)c(Cl)c1`, for which the growth in the experiment with NCI-H23 lung is 53%; in the experiment on NCI-H226 lung it was 72.3%; in the experiment on NCI-H322M lung it was 62.5%; in the experiment on HOP-62 NSCLC it was 76.6%; with NCI-H460 lung, 36.6%; with HOP-92 NSCLC, 55.5%. Also, the growth was 35% in the experiment on NCI-H522 lung; 55.5% in the experiment with A549/ATCC NSCLC; 82.1% in the experiment with 786-0 renal; 58.9% in the experiment on COLO 205 colon; 64.1% with DU-145 prostate; 34.4% in the experiment on K-562 leukemia. For the same molecule, the growth in the experiment with MALME-3M melanoma is 57.8%; in the experiment with MDA-MB-231 breast, 64.5%; in the experiment with RXF 393 renal, 56.3%; with SF-268 CNS, 80.7%; in the experiment with SF-295 CNS, 39.4%; with SF-539 CNS, 75.5%. In addition, the growth was 59.9% with UACC-257 melanoma and 70.4% with M14 melanoma.
Regarding `Cc1cc(OI)c(C(C)C)cc1-c1cc(C(C)C)c(OI)cc1C`, the growth in the experiment on NCI-H23 lung was 94.9%; in the experiment on NCI-H226 lung, 93.7%; with NCI-H322M lung it was 95.9%; in the experiment with HOP-62 NSCLC, 84.9%; in the experiment with NCI-H460 lung it was 106%; in the experiment on HOP-92 NSCLC, 101%. Also, the growth with NCI-H522 lung was 94.5%; in the experiment with A549/ATCC NSCLC, 94.3%; with 786-0 renal it was 103%; with COLO 205 colon, 114%; in the experiment with DU-145 prostate, 101%; with K-562 leukemia, 98.8%. Also, the growth in the experiment with MALME-3M melanoma was 105%; in the experiment on MDA-MB-231 breast, 104%; with RXF 393 renal it was 101%; in the experiment with SF-268 CNS, 96.8%; in the experiment with SF-295 CNS, 101%; with SF-539 CNS it was 94.3%. Besides, the growth in the experiment on UACC-257 melanoma was 101%; with M14 melanoma it was 104%.
For the molecule `COc1ccc2nc(-c3ccccc3)cc(C(C)=O)c2c1`, the growth in the experiment with NCI-H23 lung is 89.8%; in the experiment on NCI-H226 lung it was 87.6%; with NCI-H322M lung, 84.7%; with HOP-62 NSCLC, 78.3%; in the experiment on NCI-H460 lung it was 99.1%; in the experiment on HOP-92 NSCLC it was 71.5%. Further, the growth is 80.9% with NCI-H522 lung; 100% in the experiment with A549/ATCC NSCLC; 95.8% in the experiment with 786-0 renal; 110% with COLO 205 colon; 107% with DU-145 prostate; 84.1% with K-562 leukemia. Further, the growth in the experiment on MALME-3M melanoma is 86.5%; in the experiment on MDA-MB-231 breast it was 89.5%; in the experiment on RXF 393 renal it was 102%; with SF-268 CNS it was 96.1%; in the experiment on SF-295 CNS, 96.3%; in the experiment on SF-539 CNS it was 86.1%. Moreover, the growth with UACC-257 melanoma is 99.9%; in the experiment with M14 melanoma, 95.3%.
As for `C=C1C(=O)O[C@H]2[C@H]1CC/C(COC(=O)OCCCCCOC(=O)OC/C1=C/CC[C@@]3(C)O[C@H]3[C@H]3OC(=O)C(=C)[C@@H]3CC1)=C\CC[C@@]1(C)O[C@@H]21`, the growth is -37.5% (active) in the experiment on NCI-H23 lung; -33% (active) in the experiment with NCI-H226 lung; 50.9% with NCI-H322M lung; 9.65% (active) in the experiment on HOP-62 NSCLC; -19.9% (active) with NCI-H460 lung; -49.6% (active) in the experiment with HOP-92 NSCLC. The growth in the experiment on NCI-H522 lung was -66.2% (active); in the experiment on A549/ATCC NSCLC, 44.3%; in the experiment with 786-0 renal it was -63.8% (active); with COLO 205 colon, -85% (active); in the experiment with DU-145 prostate, -4.53% (active); in the experiment with K-562 leukemia, 1.11% (active). The growth in the experiment on MALME-3M melanoma was -30.1% (active); in the experiment on MDA-MB-231 breast, -87% (active); in the experiment on RXF 393 renal, -69.8% (active); in the experiment on SF-268 CNS, 7.62% (active); with SF-295 CNS it was 45.4%; in the experiment with SF-539 CNS it was -33.1% (active). For the same molecule, the values for the growth in the experiment with UACC-257 melanoma and with M14 melanoma were -87% (active) and -45.5% (active), respectively.
Turning to `COc1ccc(-c2csc(NC(=O)CO[N+](=O)[O-])n2)cc1`, the growth in the experiment on NCI-H23 lung is 93.4%; in the experiment on NCI-H226 lung it was 102%; with NCI-H322M lung, 96.1%; with HOP-62 NSCLC, 101%; in the experiment with NCI-H460 lung, 94.1%; with HOP-92 NSCLC, 118%. Also, the growth is -39.7% (active) in the experiment with NCI-H522 lung; 84.9% in the experiment on A549/ATCC NSCLC; 113% with 786-0 renal; 89.1% with COLO 205 colon; 106% in the experiment with DU-145 prostate; 96.8% with K-562 leukemia. For the same molecule, the growth is 102% in the experiment on MALME-3M melanoma; 102% with MDA-MB-231 breast; 125% with RXF 393 renal; 99.5% in the experiment on SF-268 CNS; 101% with SF-295 CNS; 98.7% in the experiment on SF-539 CNS. For the same molecule, the growth in the experiment on UACC-257 melanoma is 63%; with M14 melanoma it was 102%.
On to `CCc1nn2c(-c3ccccc3)c(-c3cc(OC)c(OC)c(OC)c3)nc2s1`, for which the growth in the experiment on NCI-H23 lung is 98.3%; with NCI-H226 lung, 84.6%; with NCI-H322M lung it was 82.4%; in the experiment on HOP-62 NSCLC, 98.7%; in the experiment on NCI-H460 lung it was 88.3%; in the experiment with HOP-92 NSCLC, 49.8%. In addition, the growth in the experiment on NCI-H522 lung was 70.9%; in the experiment on A549/ATCC NSCLC, 92.1%; in the experiment on 786-0 renal, 76.5%; in the experiment on COLO 205 colon, 84.9%; in the experiment on DU-145 prostate, 102%; with K-562 leukemia, 92.1%. Further, the growth in the experiment with MALME-3M melanoma is 62.4%; in the experiment with MDA-MB-231 breast it was 76.8%; in the experiment on RXF 393 renal, 88.9%; in the experiment with SF-268 CNS, 96%; in the experiment with SF-295 CNS, 89.1%; in the experiment on SF-539 CNS, 97.3%. In addition, the growth with UACC-257 melanoma is 107%; in the experiment with M14 melanoma, 99.1%.
In the case of `Cc1cc(C)c(/C=C2\C(=O)Nc3ccc(NC(=O)CCCCCCC(=O)NO)cc32)[nH]1`, the growth in the experiment on NCI-H23 lung is 52.4%; in the experiment on NCI-H226 lung it was 65.6%; with NCI-H322M lung, 31.3%; in the experiment on HOP-62 NSCLC it was 34%; with NCI-H460 lung, 77.4%; in the experiment with HOP-92 NSCLC, -30.4% (active). The growth is -10.6% (active) in the experiment with NCI-H522 lung; 82% with A549/ATCC NSCLC; 72% with 786-0 renal; 3.61% (active) with COLO 205 colon; 19.3% in the experiment with DU-145 prostate; 22.7% in the experiment on K-562 leukemia. For the same molecule, the growth in the experiment with MALME-3M melanoma is 18.7%; in the experiment with MDA-MB-231 breast, 12%; with RXF 393 renal it was 19.1%; in the experiment on SF-268 CNS, 22.8%; with SF-295 CNS it was 30%; in the experiment with SF-539 CNS it was 15%. Moreover, the growth is 0.0206% (active) with UACC-257 melanoma and 18.4% in the experiment on M14 melanoma.
With `Cc1c(C(=O)N[C@H](CO)Cc2ccccc2)[nH]c2ccc(Cl)cc2c1=O`, the growth in the experiment on NCI-H23 lung was 101%; with NCI-H226 lung, 120%; with NCI-H322M lung it was 108%; with HOP-62 NSCLC, 100%; with NCI-H460 lung it was 106%; with HOP-92 NSCLC it was 94.7%. Besides, the growth is 83.8% in the experiment with NCI-H522 lung; 87.1% with A549/ATCC NSCLC; 96.4% in the experiment on 786-0 renal; 104% in the experiment on COLO 205 colon; 110% in the experiment with DU-145 prostate; 95.5% with K-562 leukemia. The growth in the experiment with MALME-3M melanoma was 104%; in the experiment with MDA-MB-231 breast, 115%; in the experiment on RXF 393 renal, 122%; in the experiment on SF-268 CNS, 104%; in the experiment on SF-295 CNS, 98.2%; in the experiment on SF-539 CNS it was 98.9%. Besides, the growth in the experiment with UACC-257 melanoma was 108%; in the experiment on M14 melanoma, 98.2%.
